Measured values reported in article PMC11006913.

How the values were obtained:
Test in all cases: PBM; 200 nM protein, PBS
Details in all cases: dsDNA, one strand shown
HESX1 [1] = target: HESX1 (Homo sapiens, UniProt Q9UBX0 95-180, R165K)
SHOX [2] = target: SHOX (Homo sapiens, UniProt O15266 103-189)
ALX4 [3] = target: ALX4 (Homo sapiens, UniProt Q9H161 200-286)
PRRX1 [4] = target: PRRX1 (Homo sapiens, UniProt P54821 80-166, F113S)
ALX4 [5] = target: ALX4 (Homo sapiens, UniProt Q9H161 200-286, Q225E)
Chain of ALX4 (Homo sapiens, UniProt Q9H161 200-286, Q225E) (Q9H161 200-286 Q225E): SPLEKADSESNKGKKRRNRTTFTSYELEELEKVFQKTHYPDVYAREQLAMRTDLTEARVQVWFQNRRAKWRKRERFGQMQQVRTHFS

HESX1 [6] = target: HESX1 (Homo sapiens, UniProt Q9UBX0 95-180)
Chain of HESX1 (Homo sapiens, UniProt Q9UBX0 95-180) (Q9UBX0 95-180): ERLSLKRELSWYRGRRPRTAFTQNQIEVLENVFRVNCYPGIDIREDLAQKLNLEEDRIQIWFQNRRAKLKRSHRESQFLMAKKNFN

ALX1 [7] = target: ALX1 (Homo sapiens, UniProt Q15699 118-204, L144V)
Chain of ALX1 (Homo sapiens, UniProt Q15699 118-204, L144V) (Q15699 118-204 L144V): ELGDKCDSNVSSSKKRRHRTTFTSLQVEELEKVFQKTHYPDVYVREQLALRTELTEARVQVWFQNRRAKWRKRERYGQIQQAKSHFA

SHOX [8] = target: SHOX (Homo sapiens, UniProt O15266 103-189, R173C)
Chain of SHOX (Homo sapiens, UniProt O15266 103-189, R173C) (O15266 103-189 R173C): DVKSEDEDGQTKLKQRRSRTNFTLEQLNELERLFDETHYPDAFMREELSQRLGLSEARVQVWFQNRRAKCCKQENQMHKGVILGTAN

ALX1 [9] = target: ALX1 (Homo sapiens, UniProt Q15699 118-204, L144R)
Chain of ALX1 (Homo sapiens, UniProt Q15699 118-204, L144R) (Q15699 118-204 L144R): as the sequence (Q15699 118-204 L144V) above, with V27R counted along it

PROP1 [10] = target: PROP1 (Homo sapiens, UniProt O75360 56-141)
Chain of PROP1 (Homo sapiens, UniProt O75360 56-141) (O75360 56-141): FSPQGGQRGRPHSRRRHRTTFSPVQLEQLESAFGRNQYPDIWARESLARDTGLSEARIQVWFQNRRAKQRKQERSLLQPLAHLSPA

HESX1 [11] = target: HESX1 (Homo sapiens, UniProt Q9UBX0 95-180, R109Q)
Chain of HESX1 (Homo sapiens, UniProt Q9UBX0 95-180, R109Q) (Q9UBX0 95-180 R109Q): as the sequence (Q9UBX0 95-180) above, with R15Q counted along it

PROP1 [12] = target: PROP1 (Homo sapiens, UniProt O75360 56-141, R99H)
Chain of PROP1 (Homo sapiens, UniProt O75360 56-141, R99H) (O75360 56-141 R99H): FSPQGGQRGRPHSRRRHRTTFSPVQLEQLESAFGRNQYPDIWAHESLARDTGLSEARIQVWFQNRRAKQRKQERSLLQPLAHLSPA

ALX3 = ALX3 (Homo sapiens, UniProt O95076 139-225, L168Q)
Chain of ALX3 (O95076 139-225 L168Q): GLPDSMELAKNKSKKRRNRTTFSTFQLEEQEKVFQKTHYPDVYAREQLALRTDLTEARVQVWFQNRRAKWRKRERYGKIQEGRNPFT

HESX1 [13] = target: HESX1 (Homo sapiens, UniProt Q9UBX0 95-180, P111T)
Chain of HESX1 (Homo sapiens, UniProt Q9UBX0 95-180, P111T) (Q9UBX0 95-180 P111T): as the sequence (Q9UBX0 95-180) above, with P17T counted along it

PROP1 [14] = target: PROP1 (Homo sapiens, UniProt O75360 56-141, F88S)
Chain of PROP1 (Homo sapiens, UniProt O75360 56-141, F88S) (O75360 56-141 F88S): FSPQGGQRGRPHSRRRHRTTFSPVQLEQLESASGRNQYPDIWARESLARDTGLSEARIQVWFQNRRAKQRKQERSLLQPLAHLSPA

HESX1 [15] = target: HESX1 (Homo sapiens, UniProt Q9UBX0 95-180, F115L)
Chain of HESX1 (Homo sapiens, UniProt Q9UBX0 95-180, F115L) (Q9UBX0 95-180 F115L): as the sequence (Q9UBX0 95-180) above, with F21L counted along it

ALX1 [16] = target: ALX1 (Homo sapiens, UniProt Q15699 118-204)
Chain of ALX1 (Homo sapiens, UniProt Q15699 118-204) (Q15699 118-204): as the sequence (Q15699 118-204 L144V) above, with V27L counted along it

PRRX1 [17] = target: PRRX1 (Homo sapiens, UniProt P54821 80-166)
Chain of PRRX1 (Homo sapiens, UniProt P54821 80-166) (P54821 80-166): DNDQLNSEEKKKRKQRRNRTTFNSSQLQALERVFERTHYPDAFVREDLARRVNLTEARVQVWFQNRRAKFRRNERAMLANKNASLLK

MSX2 [18] = target: MSX2 (Homo sapiens, UniProt P35548 130-214, R199I)
Chain of MSX2 (Homo sapiens, UniProt P35548 130-214, R199I) (P35548 130-214 R199I): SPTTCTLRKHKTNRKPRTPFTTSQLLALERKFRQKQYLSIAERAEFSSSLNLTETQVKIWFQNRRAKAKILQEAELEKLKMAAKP

MSX2 [19] = target: MSX2 (Homo sapiens, UniProt P35548 130-214, F161Y)
Chain of MSX2 (Homo sapiens, UniProt P35548 130-214, F161Y) (P35548 130-214 F161Y): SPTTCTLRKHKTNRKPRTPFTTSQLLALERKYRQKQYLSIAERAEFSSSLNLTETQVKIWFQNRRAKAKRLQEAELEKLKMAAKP

Chain of HESX1 (Homo sapiens, UniProt Q9UBX0 95-180, R165K) (Q9UBX0 95-180 R165K): as the sequence (Q9UBX0 95-180) above, with R71K counted along it
Chain of ALX4 (Homo sapiens, UniProt Q9H161 200-286) (Q9H161 200-286): as the sequence (Q9H161 200-286 Q225E) above, with E26Q counted along it
Chain of SHOX (Homo sapiens, UniProt O15266 103-189) (O15266 103-189): as the sequence (O15266 103-189 R173C) above, with C71R counted along it
Chain of PRRX1 (Homo sapiens, UniProt P54821 80-166, F113S) (P54821 80-166 F113S): as the sequence (P54821 80-166) above, with F34S counted along it

With AATTAGAT the binding signal (HESX1 [1]) was 11.3 upbm affinity estimate (log intensity, higher = more binding, comparable within an allelic series), the binding signal (SHOX [2]) was 11.6 upbm affinity estimate (log intensity, higher = more binding, comparable within an allelic series) and the binding signal (ALX4 [3]) was 13.7 upbm affinity estimate (log intensity, higher = more binding, comparable within an allelic series). The binding signal (PRRX1 [4]) was 11.1 upbm affinity estimate (log intensity, higher = more binding, comparable within an allelic series), the binding signal (ALX4 [5]) was 12.6 upbm affinity estimate (log intensity, higher = more binding, comparable within an allelic series) and the binding signal (HESX1 [6]) was 11.4 upbm affinity estimate (log intensity, higher = more binding, comparable within an allelic series). The binding signal (ALX1 [7]) was 11.6 upbm affinity estimate (log intensity, higher = more binding, comparable within an allelic series), the binding signal (SHOX [8]) was 9.16 upbm affinity estimate (log intensity, higher = more binding, comparable within an allelic series) and the binding signal (ALX1 [9]) was 11.1 upbm affinity estimate (log intensity, higher = more binding, comparable within an allelic series). For the same sequence, the binding signal (PROP1 [10]) was 11.5 upbm affinity estimate (log intensity, higher = more binding, comparable within an allelic series), the binding signal (HESX1 [11]) was 8.52 upbm affinity estimate (log intensity, higher = more binding, comparable within an allelic series) and the binding signal (PROP1 [12]) was 10.9 upbm affinity estimate (log intensity, higher = more binding, comparable within an allelic series). The binding signal (ALX3) was 10.2 upbm affinity estimate (log intensity, higher = more binding, comparable within an allelic series), the binding signal (HESX1 [13]) was 10.1 upbm affinity estimate (log intensity, higher = more binding, comparable within an allelic series) and the binding signal (PROP1 [14]) was 7.72 upbm affinity estimate (log intensity, higher = more binding, comparable within an allelic series). For the same sequence, the binding signal (HESX1 [15]) was 7.63 upbm affinity estimate (log intensity, higher = more binding, comparable within an allelic series), the binding signal (ALX1 [16]) was 12.2 upbm affinity estimate (log intensity, higher = more binding, comparable within an allelic series) and the binding signal (PRRX1 [17]) was 13.3 upbm affinity estimate (log intensity, higher = more binding, comparable within an allelic series).

AGGGACCG was tested, and the binding signal (HESX1 [1]) was 6.62 upbm affinity estimate (log intensity, higher = more binding, comparable within an allelic series), the binding signal (SHOX [2]) was 7.23 upbm affinity estimate (log intensity, higher = more binding, comparable within an allelic series) and the binding signal (HESX1 [6]) was 6.41 upbm affinity estimate (log intensity, higher = more binding, comparable within an allelic series). For the same sequence, the binding signal (SHOX [8]) was 7.13 upbm affinity estimate (log intensity, higher = more binding, comparable within an allelic series), the binding signal (HESX1 [11]) was 6.42 upbm affinity estimate (log intensity, higher = more binding, comparable within an allelic series) and the binding signal (HESX1 [13]) was 6.58 upbm affinity estimate (log intensity, higher = more binding, comparable within an allelic series). For the same sequence, the binding signal (HESX1 [15]) was 6.26 upbm affinity estimate (log intensity, higher = more binding, comparable within an allelic series).

With CAAATTAA the binding signal (HESX1 [1]) was 11.5 upbm affinity estimate (log intensity, higher = more binding, comparable within an allelic series), the binding signal (SHOX [2]) was 11.7 upbm affinity estimate (log intensity, higher = more binding, comparable within an allelic series) and the binding signal (ALX4 [3]) was 13.7 upbm affinity estimate (log intensity, higher = more binding, comparable within an allelic series). For the same sequence, the binding signal (PRRX1 [4]) was 11 upbm affinity estimate (log intensity, higher = more binding, comparable within an allelic series), the binding signal (ALX4 [5]) was 12.9 upbm affinity estimate (log intensity, higher = more binding, comparable within an allelic series) and the binding signal (HESX1 [6]) was 11.5 upbm affinity estimate (log intensity, higher = more binding, comparable within an allelic series). The binding signal (ALX1 [7]) was 11.6 upbm affinity estimate (log intensity, higher = more binding, comparable within an allelic series), the binding signal (SHOX [8]) was 9.3 upbm affinity estimate (log intensity, higher = more binding, comparable within an allelic series) and the binding signal (ALX1 [9]) was 11.1 upbm affinity estimate (log intensity, higher = more binding, comparable within an allelic series). For the same sequence, the binding signal (PROP1 [10]) was 11 upbm affinity estimate (log intensity, higher = more binding, comparable within an allelic series), the binding signal (HESX1 [11]) was 8.49 upbm affinity estimate (log intensity, higher = more binding, comparable within an allelic series) and the binding signal (PROP1 [12]) was 10.7 upbm affinity estimate (log intensity, higher = more binding, comparable within an allelic series). For the same sequence, the binding signal (ALX3) was 10.4 upbm affinity estimate (log intensity, higher = more binding, comparable within an allelic series), the binding signal (HESX1 [13]) was 10.1 upbm affinity estimate (log intensity, higher = more binding, comparable within an allelic series) and the binding signal (PROP1 [14]) was 7.49 upbm affinity estimate (log intensity, higher = more binding, comparable within an allelic series). For the same sequence, the binding signal (HESX1 [15]) was 7.67 upbm affinity estimate (log intensity, higher = more binding, comparable within an allelic series), the binding signal (ALX1 [16]) was 12.1 upbm affinity estimate (log intensity, higher = more binding, comparable within an allelic series) and the binding signal (PRRX1 [17]) was 13.2 upbm affinity estimate (log intensity, higher = more binding, comparable within an allelic series).

With CCAATTAG the binding signal (HESX1 [1]) was 13.5 upbm affinity estimate (log intensity, higher = more binding, comparable within an allelic series), the binding signal (SHOX [2]) was 12.8 upbm affinity estimate (log intensity, higher = more binding, comparable within an allelic series) and the binding signal (ALX4 [3]) was 14.1 upbm affinity estimate (log intensity, higher = more binding, comparable within an allelic series). For the same sequence, the binding signal (PRRX1 [4]) was 11.2 upbm affinity estimate (log intensity, higher = more binding, comparable within an allelic series), the binding signal (ALX4 [5]) was 13.6 upbm affinity estimate (log intensity, higher = more binding, comparable within an allelic series) and the binding signal (HESX1 [6]) was 13.4 upbm affinity estimate (log intensity, higher = more binding, comparable within an allelic series). The binding signal (MSX2 [18]) was 13.1 upbm affinity estimate (log intensity, higher = more binding, comparable within an allelic series), the binding signal (ALX1 [7]) was 12 upbm affinity estimate (log intensity, higher = more binding, comparable within an allelic series) and the binding signal (SHOX [8]) was 10.3 upbm affinity estimate (log intensity, higher = more binding, comparable within an allelic series). The binding signal (ALX1 [9]) was 11.7 upbm affinity estimate (log intensity, higher = more binding, comparable within an allelic series), the binding signal (PROP1 [10]) was 11.9 upbm affinity estimate (log intensity, higher = more binding, comparable within an allelic series) and the binding signal (HESX1 [11]) was 10.5 upbm affinity estimate (log intensity, higher = more binding, comparable within an allelic series). The binding signal (PROP1 [12]) was 12.1 upbm affinity estimate (log intensity, higher = more binding, comparable within an allelic series), the binding signal (ALX3) was 10.9 upbm affinity estimate (log intensity, higher = more binding, comparable within an allelic series) and the binding signal (HESX1 [13]) was 12.2 upbm affinity estimate (log intensity, higher = more binding, comparable within an allelic series). For the same sequence, the binding signal (PROP1 [14]) was 7.63 upbm affinity estimate (log intensity, higher = more binding, comparable within an allelic series), the binding signal (MSX2 [19]) was 13.7 upbm affinity estimate (log intensity, higher = more binding, comparable within an allelic series) and the binding signal (HESX1 [15]) was 8.12 upbm affinity estimate (log intensity, higher = more binding, comparable within an allelic series). For the same sequence, the binding signal (ALX1 [16]) was 12.7 upbm affinity estimate (log intensity, higher = more binding, comparable within an allelic series) and the binding signal (PRRX1 [17]) was 13.4 upbm affinity estimate (log intensity, higher = more binding, comparable within an allelic series).
